Experimental data from a collection of fitness landscapes (doi:10.1126/science.1257360).
Whole data set: some 140,000 sequences, median “enrichment ratio after two sorts for PhoP signalling” near 0, cut for the highest 2% near 11. The entries come from a sample that favours the highest values as a whole.

B1: PhoQ; a variant is named by its letters at X, in order, P23837 (parent)
chain: MKKLLRLFFPLSLRVRFLLATAAVVLVLSLAYGMVALIGYSVSFDKTTFRLLRGESNLFYTLAKWENNKLHVELPENIDKQSPTMTLIYDENGQLLWAQRDVPWLMKMIQPDWLKSNGFHEIEADVNDTSLLLSGDHSIQQQLQEVREDDDDAEMTHSVAVNVYPATSRMPKLTIVVVDTIPVELKSSYMVWSWFIYVLSANLLLVIPLLWVAAWWSLRPIEALAKEVRELEEHNRELLNPATTRELTSLVRNLNRLLKSERERYDKYRTTLTDLTHSLKTPLXXLQXXLRSLRSEKMSVSDAEPVMLEQISRISQQIGYYLHRASMRGGTLLSRELHPVAPLLDNLTSALNKVYQRKGVNISLDISPEISFVGEQNDFVEVMGNVLDNACKYCLEFVEISARQTDEHLYIVVEDDGPGIPLSKREVIFDRGQRVDTLRPGQGVGLAVAREITEQYEGKIVAGESMLGGARMEVIFGRQHSAPKDE

Variants of: B1
Assay: enrichment ratio after two sorts for PhoP signalling (ratio (wild type AVST 3.29)); higher = more functional
Details: with PhoP (E. coli)
With RRYY the enrichment ratio was no more than 0.25.
In the case of YGSL, the enrichment ratio is reported as no more than 0.25.
With NGLT the enrichment ratio was no more than 0.25.
Variant AGLA has an enrichment ratio of 4.99.
For AGLT, the enrichment ratio was 7.3.
In the case of TGLA, the enrichment ratio is reported as 27.5.
RYEP showed an enrichment ratio of no more than 0.25.
ECEP was tested, and the enrichment ratio was 15.1.
AGLS showed an enrichment ratio of 13.8.
RGLT gave an enrichment ratio of no more than 0.25.
For NGLA, the enrichment ratio was no more than 0.25.
For TGLT, the enrichment ratio was 13.5.
In the case of IPEP, the enrichment ratio is reported as no more than 0.25.
With RGLA the enrichment ratio was no more than 0.25.
Variant VHMY has an enrichment ratio of no more than 0.25.
Variant LARA has an enrichment ratio of no more than 0.25.
WQQI showed an enrichment ratio of no more than 0.25.
For FPEF, the enrichment ratio was no more than 0.25.
IHDS was tested, and the enrichment ratio was no more than 0.25.
DVNT showed an enrichment ratio of no more than 0.25.
For TGLN, the enrichment ratio was 25.4.
In the case of TGLS, the enrichment ratio is reported as 14.9.
RGLS was tested, and the enrichment ratio was no more than 0.25.
For EHHK, the enrichment ratio was 14.4.
In the case of NGLN, the enrichment ratio is reported as no more than 0.25.
With NGLS the enrichment ratio was no more than 0.25.
For KSWI, the enrichment ratio was no more than 0.25.
In the case of WIWI, the enrichment ratio is reported as no more than 0.25.
Variant EHHE has an enrichment ratio of no more than 0.25.
TGWI showed an enrichment ratio of 26.1.
CFLN was tested, and the enrichment ratio was no more than 0.25.
Variant EHHF has an enrichment ratio of no more than 0.25.
With FPGM the enrichment ratio was no more than 0.25.
Work on LGWH yielded an enrichment ratio of no more than 0.25.
GMYH was tested, and the enrichment ratio was no more than 0.25.
For PFMM, the enrichment ratio was no more than 0.25.
Work on RQLT yielded an enrichment ratio of no more than 0.25.
HMPW gave an enrichment ratio of no more than 0.25.
GHLA showed an enrichment ratio of no more than 0.25.
In the case of DNNV, the enrichment ratio is reported as no more than 0.25.
Variant TWFG has an enrichment ratio of no more than 0.25.
For WQAF, the enrichment ratio was no more than 0.25.
YTAW showed an enrichment ratio of no more than 0.25.
STAW was tested, and the enrichment ratio was 13.1.
Work on KYAW yielded an enrichment ratio of no more than 0.25.
In the case of SIAW, the enrichment ratio is reported as 16.5.
SQAW gave an enrichment ratio of no more than 0.25.
Work on WIAW yielded an enrichment ratio of no more than 0.25.
FGTC was tested, and the enrichment ratio was no more than 0.25.
RLLI showed an enrichment ratio of no more than 0.25.
DHVP was tested, and the enrichment ratio was no more than 0.25.
With LTSI the enrichment ratio was no more than 0.25.
ITSI showed an enrichment ratio of no more than 0.25.
With CTSI the enrichment ratio was 19.6.
YTSI was tested, and the enrichment ratio was no more than 0.25.
Variant TTSI has an enrichment ratio of 17.1.
In the case of KQSI, the enrichment ratio is reported as no more than 0.25.
PECL gave an enrichment ratio of no more than 0.25.
Work on DRWN yielded an enrichment ratio of no more than 0.25.
TETT gave an enrichment ratio of 25.2.
Variant NETT has an enrichment ratio of no more than 0.25.
Work on QETT yielded an enrichment ratio of no more than 0.25.
With MHTT the enrichment ratio was no more than 0.25.
METT gave an enrichment ratio of 13.
Variant MFTT has an enrichment ratio of no more than 0.25.
Variant DEMI has an enrichment ratio of no more than 0.25.
With SQNC the enrichment ratio was no more than 0.25.
EVAF was tested, and the enrichment ratio was no more than 0.25.
In the case of GNFR, the enrichment ratio is reported as no more than 0.25.
For PGNR, the enrichment ratio was no more than 0.25.
In the case of RASR, the enrichment ratio is reported as no more than 0.25.
Work on SEIS yielded an enrichment ratio of 8.01.
For SEAE, the enrichment ratio was 5.82.
For STAV, the enrichment ratio was 5.94.
SEWV gave an enrichment ratio of 0.784.
Variant SEIA has an enrichment ratio of 13.7.
In the case of SEIV, the enrichment ratio is reported as 18.7.
Variant SEAV has an enrichment ratio of 13.6.
MEIC was tested, and the enrichment ratio was 11.
SERC was tested, and the enrichment ratio was no more than 0.25.
DDIA showed an enrichment ratio of no more than 0.25.
Work on SPIA yielded an enrichment ratio of no more than 0.25.
SEIC showed an enrichment ratio of 32.9.
DHWR was tested, and the enrichment ratio was no more than 0.25.
With MSEQ the enrichment ratio was no more than 0.25.
LCAF showed an enrichment ratio of no more than 0.25.
With MMGP the enrichment ratio was no more than 0.25.
With YYDN the enrichment ratio was no more than 0.25.
PLDS was tested, and the enrichment ratio was no more than 0.25.
In the case of NPKR, the enrichment ratio is reported as no more than 0.25.
FGMH showed an enrichment ratio of no more than 0.25.
For SEMV, the enrichment ratio was 23.8.
In the case of SEPV, the enrichment ratio is reported as no more than 0.25.
In the case of SQIG, the enrichment ratio is reported as 9.99.
For SEEV, the enrichment ratio was 1.98.
In the case of SEMW, the enrichment ratio is reported as no more than 0.25.
SPIG was tested, and the enrichment ratio was no more than 0.25.
With SFFV the enrichment ratio was no more than 0.25.
SEIG gave an enrichment ratio of 13.1.
For SEIY, the enrichment ratio was 21.5.
In the case of DDIY, the enrichment ratio is reported as no more than 0.25.
In the case of KYIY, the enrichment ratio is reported as no more than 0.25.
SEFV was tested, and the enrichment ratio was 11.8.
For KQPW, the enrichment ratio was no more than 0.25.
DFRP was tested, and the enrichment ratio was no more than 0.25.
In the case of WSND, the enrichment ratio is reported as no more than 0.25.
AMAT showed an enrichment ratio of 3.36.
For YYEG, the enrichment ratio was no more than 0.25.
With ESCY the enrichment ratio was no more than 0.25.
SRIC gave an enrichment ratio of no more than 0.25.
LWNH was tested, and the enrichment ratio was no more than 0.25.
With LGQL the enrichment ratio was no more than 0.25.
QDGH was tested, and the enrichment ratio was no more than 0.25.
Variant HECM has an enrichment ratio of 24.
In the case of DWCM, the enrichment ratio is reported as no more than 0.25.
Variant HFCM has an enrichment ratio of 1.37.
SNCM showed an enrichment ratio of 11.2.
With TQCM the enrichment ratio was 33.7.
In the case of EQCM, the enrichment ratio is reported as no more than 0.25.
NQCM gave an enrichment ratio of no more than 0.25.
FQCM gave an enrichment ratio of 10.7.
HECK was tested, and the enrichment ratio was no more than 0.25.
With KQCM the enrichment ratio was no more than 0.25.
SQCM gave an enrichment ratio of 19.2.
IQCM gave an enrichment ratio of no more than 0.25.
In the case of SQKE, the enrichment ratio is reported as no more than 0.25.
PCCP was tested, and the enrichment ratio was no more than 0.25.
Work on PFFR yielded an enrichment ratio of no more than 0.25.
LMAE gave an enrichment ratio of no more than 0.25.
MLGA showed an enrichment ratio of no more than 0.25.
For SMKT, the enrichment ratio was no more than 0.25.
Variant AWAS has an enrichment ratio of no more than 0.25.
Variant IGQR has an enrichment ratio of no more than 0.25.
DAQH gave an enrichment ratio of no more than 0.25.
In the case of MEHG, the enrichment ratio is reported as 11.9.
YYHG gave an enrichment ratio of no more than 0.25.
Variant QPHG has an enrichment ratio of no more than 0.25.
MTHG showed an enrichment ratio of no more than 0.25.
In the case of STHG, the enrichment ratio is reported as no more than 0.25.
QEHG was tested, and the enrichment ratio was 11.2.
Variant HDSR has an enrichment ratio of no more than 0.25.
DTEC was tested, and the enrichment ratio was no more than 0.25.
Work on LQRA yielded an enrichment ratio of no more than 0.25.
Variant AIQG has an enrichment ratio of no more than 0.25.
Work on YGYF yielded an enrichment ratio of no more than 0.25.
GGAK showed an enrichment ratio of no more than 0.25.
NGRQ showed an enrichment ratio of no more than 0.25.
SNVN showed an enrichment ratio of 13.3.
SLNN showed an enrichment ratio of no more than 0.25.
With SNQN the enrichment ratio was no more than 0.25.
In the case of SNMN, the enrichment ratio is reported as 22.4.
Work on HEMN yielded an enrichment ratio of no more than 0.25.
SPVN showed an enrichment ratio of no more than 0.25.
